Among all 2,400 compounds or so, about 580 (24%) were called active. Only a sample is shown. Values without a mark were called inactive.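 The calls were made as follows: active = activity change at or above the mean plus 3 SD of buffer wells without dofetilide, per plate; inactive = the rest.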
These molecules were tested against Potassium voltage-gated channel subfamily KQT member 2 (Rattus norvegicus) (UniProt O88943) (assay: KCNQ2 potentiation in CHO cells – cell-based, FluxOR thallium flux, counter-screen for hERG block protector project, confirmation (AID 1942;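 also: normalized value minus buffer-control mean plus three SD of buffer wells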)). Settings: FluxOR thallium flux fluorescence, at 10 µM, hits give high values.
Chain of Potassium voltage-gated channel subfamily KQT member 2 (Rattus norvegicus) (O88943 whole entry, looked up): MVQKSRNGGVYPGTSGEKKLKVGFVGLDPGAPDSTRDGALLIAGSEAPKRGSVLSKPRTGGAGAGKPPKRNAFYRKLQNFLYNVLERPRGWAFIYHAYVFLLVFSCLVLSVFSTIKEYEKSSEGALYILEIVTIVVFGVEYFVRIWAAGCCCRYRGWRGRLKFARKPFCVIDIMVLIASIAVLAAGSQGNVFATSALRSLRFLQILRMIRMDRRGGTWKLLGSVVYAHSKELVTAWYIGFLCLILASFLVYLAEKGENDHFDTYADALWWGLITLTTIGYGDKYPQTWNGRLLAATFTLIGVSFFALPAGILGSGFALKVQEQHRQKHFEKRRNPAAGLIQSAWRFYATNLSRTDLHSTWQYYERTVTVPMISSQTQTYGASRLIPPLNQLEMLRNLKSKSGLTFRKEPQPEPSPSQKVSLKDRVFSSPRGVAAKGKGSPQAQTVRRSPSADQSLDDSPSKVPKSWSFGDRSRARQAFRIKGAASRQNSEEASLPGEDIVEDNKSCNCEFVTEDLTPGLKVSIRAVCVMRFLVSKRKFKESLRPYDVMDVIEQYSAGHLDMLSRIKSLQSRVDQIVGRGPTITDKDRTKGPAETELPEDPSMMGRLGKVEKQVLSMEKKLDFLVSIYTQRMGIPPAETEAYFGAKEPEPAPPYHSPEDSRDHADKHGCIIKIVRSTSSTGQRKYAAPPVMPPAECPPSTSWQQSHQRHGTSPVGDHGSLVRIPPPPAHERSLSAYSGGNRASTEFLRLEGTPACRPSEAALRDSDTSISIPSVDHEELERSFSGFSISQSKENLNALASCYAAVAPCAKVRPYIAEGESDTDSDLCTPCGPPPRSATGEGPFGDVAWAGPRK

First: O=C(CN1C(=O)S/C(=C\c2cc(Cl)c(O)c(Cl)c2)C1=O)Nc1ccccc1
Second: CC(C)C(=O)Nc1cccc(C(=O)Nc2ccccc2C(=O)O)c1
The activity change, less the hit threshold of the first is lower: -30.2% for the first, -17.8% for the second.

First: CC(C)C12CN3CC(C(C)C)(CN(C1)C31C(=O)Nc3ccccc31)C2=O (stereo not drawn)
Second: Cc1nnc2c(SC(C)C)nc3ccccc3n12
The activity change, less the hit threshold of the first is lower: -24.3% for the first, -19.3% for the second.

First: O=C(COC(=O)c1cc(S(=O)(=O)NCc2ccccc2)ccc1O)NCc1ccccc1
Second: O=C1CN(S(=O)(=O)c2ccccc2)CC(=O)N1CCc1ccccc1
The activity change, less the hit threshold of the first is higher: -13.2% for the first, -18.7% for the second.

First: C=CCN1C(=O)C(Cc2ccc(OCC)cc2)SC1=Nc1ccc(C(=O)O)cc1 (stereo not drawn)
Second: CCc1ccc(C(=O)CSc2nc3ccccc3c(=O)[nH]2)cc1
The activity change, less the hit threshold of the first is lower: -15.5% for the first, -15.1% for the second.

First: Cc1cccc(N/C(N)=N/c2nc(C)cc(=O)[nH]2)c1
Second: Cc1ccc(Nc2nc(C)cs2)cc1
The activity change, less the hit threshold of the first is lower: -13.7% for the first, -9.5% for the second.

First: Cc1nnc(N2C(=O)C(=O)/C(=C(\O)c3ccc4c(c3)CC(C)O4)C2c2ccccc2)s1 (stereo not drawn)
Second: Cc1oc2cc(O)ccc2c(=O)c1N1C(=O)c2ccccc2C1=O
The activity change, less the hit threshold of the first is higher: -7.2% for the first, -14.7% for the second.

First: Cc1cc(O)c(/C=N/OCc2ccc(Cl)cc2Cl)c(=O)o1
Second: COCc1cc(C)nc(OCC(=O)N/N=C/c2ccc(-c3cc([N+](=O)[O-])ccc3Cl)o2)c1C#N
The activity change, less the hit threshold of the first is lower: -19.1% for the first, -8.1% for the second.

First: Cc1cc(C)cc(NC(=O)N2CCCC2C(=O)Nc2ccc(-n3cnnn3)c(C)c2)c1 (stereo not drawn)
Second: Cc1ccc(NC(=O)c2ccc3c(c2)CCN3S(C)(=O)=O)c(C)c1
The activity change, less the hit threshold of the first is higher: -19% for the first, -23.2% for the second.

Compared with `CCOC(=O)Cc1csc(NC(=S)NC(=O)C(C)(C)C)n1`, `CCOC(=O)Cc1csc(NC(=S)NC(=O)c2ccc(C)cc2)n1` is lower in activity change, less the hit threshold: -1.3% for the first, -3.1% for the second.

First: CCOC(=O)Cc1csc(NC(=S)NC(=O)c2ccc(Cl)cc2)n1
Second: COc1ccc(-c2csc(NC(=S)NC(=O)c3ccc4ccccc4c3)n2)cc1OC
The activity change, less the hit threshold of the first is higher: -7.1% for the first, -11.9% for the second.

Compared with `Cc1[nH]cnc1CSCCN`, `COCCOC(=O)C1=C(C)Nc2ncnn2C1c1ccc(F)cc1` (stereo not drawn) is lower in activity change, less the hit threshold: -10.5% for the first, -22% for the second.

Compared with `CCOC(=O)N1CCN(C(=O)CSc2nnc(-c3ccccc3OC)o2)CC1`, `COc1ccc(C(=O)NNC(=O)CSc2nnc(COc3ccccc3)n2C)cc1` is lower in activity change, less the hit threshold: -10.3% for the first, -15.5% for the second.

Going from `Brc1ccc(Nc2nc(-c3cccnc3)cs2)cc1` to `Cn1nc(C(F)(F)F)c(-c2ccc(Br)cc2)c1NC(=O)c1cccnc1`, the activity change, less the hit threshold falls from -11.1% to -21.4%.

Compared with `O=C(COC(=O)C1CCC(=O)N1)Nc1ccc(Oc2ccccc2)cc1` (stereo not drawn), `O=C(O)COc1ccc(NC(=O)c2ccc3c(c2)C(=O)N(C2CCCCC2)C3=O)cc1` is higher in activity change, less the hit threshold: -11% for the first, -6.7% for the second.

First: CN(CC(=O)Nc1nc2ccccc2s1)S(=O)(=O)c1ccc(Cl)cc1
Second: Cc1ccc(Cl)cc1NC(=S)N/N=C/c1cccc2ccccc12
The activity change, less the hit threshold of the first is lower: -27% for the first, -24.4% for the second.

First: Cn1ncc2c(O/N=C(\N)c3ccc(C(F)(F)F)cc3)ncnc21
Second: O=C(OCCNc1ccc(C(F)(F)F)cc1[N+](=O)[O-])c1cc2ccccc2oc1=O
The activity change, less the hit threshold of the first is higher: -7.2% for the first, -14.3% for the second.

Compared with `COC(=O)c1c(NC(=O)C2CC=CCC2C(=O)O)sc(C)c1C` (stereo not drawn), `Cc1ccccc1C(=O)NC(=S)Nc1sc2c(c1C#N)CCC(C)C2` (stereo not drawn) is lower in activity change, less the hit threshold: -12.3% for the first, -29% for the second.

Compared with `Cc1onc(-c2ccccc2)c1C(=O)NC(=S)Nc1sc2c(c1C#N)CCC(C)C2` (stereo not drawn), `CCc1ccc(NC(=S)NC(=O)c2c(-c3ccccc3Cl)noc2C)cc1` is lower in activity change, less the hit threshold: -3.3% for the first, -17.1% for the second.

Compared with `CCc1ccccc1NC(=O)CC1CS(=O)(=O)CC1CC(=O)Nc1ccccc1CC` (stereo not drawn), `O=C(CC(=O)c1ccccc1O)c1cccc(F)c1` is higher in activity change, less the hit threshold: -17% for the first, -11.1% for the second.

First: CC(C)(C)c1ccc(Cn2nc(CC(=O)O)c3ccccc3c2=O)cc1
Second: CCN(CC)CCCNC(=O)c1cn(-c2cccc(OC)c2)c(=O)c2ccccc12
The activity change, less the hit threshold of the first is higher: -4.4% for the first, -18.5% for the second.

Compared with `C=CCn1c2ccccc2c(=O)c2cc(C#Cc3ccsc3)ccc21`, `Cc1ccccc1OCC(=O)N=Nc1c(O)n(C)c2ccccc12` is higher in activity change, less the hit threshold: -16% for the first, -2.4% for the second.

First: CCCCOC(=O)Cn1c2ccc(OC)cc2c2nc3ccccc3nc21
Second: COc1ccc(Cc2c(O)nc(SCC(=O)NC(C)(C)C)[nH]c2=O)cc1
The activity change, less the hit threshold of the first is higher: -3.3% for the first, -19.2% for the second.

Compared with `Cc1ccc(-c2cccc(C3CC=CC4C3C(=O)N(Cc3ccccc3)C4c3ccc4ccccc4c3)c2)cc1` (stereo not drawn), `CS(=O)(=O)N(Cc1ccccc1)c1ccc(C(=O)Nc2ccc(C(N)=O)cc2)cc1` is lower in activity change, less the hit threshold: -15.4% for the first, -23.7% for the second.

Compared with `Cc1ccc(NC(=O)COc2cccnc2[N+](=O)[O-])cc1S(=O)(=O)N1CCOCC1`, `COc1ccc(-c2ccc(/C=N/NC(=O)c3cccnc3)o2)c([N+](=O)[O-])c1` is higher in activity change, less the hit threshold: -18.2% for the first, -11.4% for the second.

First: CCc1ccc2[nH]c(O)c(N=Nc3nc(-c4ccccc4)cs3)c2c1
Second: Fc1cccc(C2NN=C(c3ccccc3)S2)c1 (stereo not drawn)
The activity change, less the hit threshold of the first is lower: -16.3% for the first, -7.2% for the second.

First: N#Cc1cccc(N=c2ssnc2Cl)c1
Second: COc1cc(S(=O)(=O)n2cnc(C)c2)ccc1Cl
The activity change, less the hit threshold of the first is higher: -15.2% for the first, -21.2% for the second.

Compared with `Cc1cc(=O)[nH]c(N/N=C2/CCCC/C2=C\c2ccccc2)n1`, `Cc1c(C(=O)NC(=S)NCc2cccnc2)oc2ccccc12` is lower in activity change, less the hit threshold: -11.4% for the first, -18.2% for the second.

Compared with `C/C(=N\NC(N)=S)c1ccncc1`, `C/C(=N\NC(N)=S)c1cccnc1` is lower in activity change, less the hit threshold: -10.4% for the first, -17.7% for the second.

Going from `CSC(=S)N/N=C/c1ccc(Br)cc1` to `CC(C)NC(=S)N/N=C/c1ccc(C(C)(C)C)cc1`, the activity change, less the hit threshold falls from -6.8% to -8.8%.

First: COc1ccc(-n2c(SCC#N)nnc2-c2cccnc2)cc1
Second: CCOc1ccc(-c2cccc(NC(=O)c3ccc(Br)o3)c2)nn1
The activity change, less the hit threshold of the first is higher: -24.2% for the first, -30.4% for the second.

Compared with `Cc1cc(F)c(F)c(C(=O)N2CCOCC2)c1`, `CC(C(=O)N1CCN(c2ccc([N+](=O)[O-])cc2)CC1)N1C(=O)C2CC=CCC2C1=O` (stereo not drawn) is higher in activity change, less the hit threshold: -20.6% for the first, -20.1% for the second.

First: CC(C)(C)OC(=O)N1CCC2(CC1)Oc1ccc(Cl)cc1C(=O)C21CC(c2ccc(Cl)cc2)=NO1 (stereo not drawn)
Second: O=C(O)c1ccc2c3n(nc2c1)-c1ccc(Cl)cc1CO3
The activity change, less the hit threshold of the first is lower: -20.7% for the first, -11.6% for the second.

Going from `Cc1cc(NC(=O)CSc2ccc3nnc(-c4cccs4)n3n2)no1` to `Cc1cc(C)n2nc(SCC(=O)NC3CCCCC3C)nc2n1` (stereo not drawn), the activity change, less the hit threshold falls from -20.2% to -30.3%.

Compared with `O=C(NC(=S)NNC(=O)c1cccs1)c1ccc(Br)o1`, `O=C(CNC(=S)NC(=O)c1ccc(Br)o1)c1ccccc1` is higher in activity change, less the hit threshold: -12.6% for the first, -11.7% for the second.

First: O=C(NC(=S)Nc1cccc(Cl)c1)c1cncc(Br)c1
Second: Cc1ccc(C)c(NC(=S)NC(=O)c2cncc(Br)c2)c1
The activity change, less the hit threshold of the first is lower: -16.1% for the first, -2.9% for the second.

First: COCCN(C(=O)CSc1nnc(C)n1Cc1ccccc1)c1c(N)n(CC(C)C)c(=O)[nH]c1=O
Second: S=C(NCc1ccccc1)NCc1ccccc1Cl
The activity change, less the hit threshold of the first is higher: -21.8% for the first, -23.7% for the second.

First: Cc1nc2n(n1)CC(O)CS2 (stereo not drawn)
Second: CCOc1ccc(NC(=O)C2C(C(=O)O)C3(Cl)C(Cl)=C(Cl)C2(Cl)C3(Cl)Cl)cc1 (stereo not drawn)
The activity change, less the hit threshold of the first is lower: -16.3% for the first, -15.5% for the second.

First: COc1ccc(OC)c(NC(=S)NC(=O)c2ccc(Br)o2)c1
Second: Fc1ccccc1NC(=S)N/N=C/c1ccccc1Br
The activity change, less the hit threshold of the first is higher: -6.9% for the first, -25.7% for the second.

With `C=CCn1c(SCc2ccc(C(=O)O)cc2)nc2sc(C)c(C)c2c1=O` the activity change, less the hit threshold was 46.6% (active).
`Cc1ccc(Nc2cc(C)nn2-c2nc(C)cc(=O)[nH]2)cc1` was tested, and the activity change, less the hit threshold was 68.6% (active).
In the case of `CCOC(=O)Cc1csc(NC(=S)NC(=O)c2ccccc2Br)n1`, the activity change, less the hit threshold is reported as 9.2% (active).
With `CCOC(=O)Cc1csc(NC(=S)NC(=O)c2ccccc2C)n1` the activity change, less the hit threshold was 3.3% (active).
For `Cc1csc(NC(=S)NC(=O)c2ccccc2)n1`, the activity change, less the hit threshold was 7.2% (active).
With `CCC(C)(C)C1CCc2c(sc(NC(=O)c3ccccc3C(=O)O)c2C#N)C1` (stereo not drawn) the activity change, less the hit threshold was 38.4% (active).
With `CCC1CCc2c(sc(NC(=O)C3CC=CCC3C(=O)O)c2C#N)C1` (stereo not drawn) the activity change, less the hit threshold was 1.4% (active).
For `CC(C)OC(=O)c1c2nc3ccccc3nc2n2c1[nH]c(=O)c1ccccc12`, the activity change, less the hit threshold was 83.4% (active).
With `Cn1c(O)c(N=Nc2nc(-c3ccccc3)cs2)c2ccccc21` the activity change, less the hit threshold was 67.2% (active).
For `CSC(=S)N/N=C/c1ccccc1`, the activity change, less the hit threshold was 48% (active).
`CSC(=S)N/N=C(\C)c1ccccc1` was tested, and the activity change, less the hit threshold was 42.3% (active).
With `Cc1ccc(NC(=S)NC(=O)c2ccc(Br)o2)c(C)c1` the activity change, less the hit threshold was 8.1% (active).
With `O=C(NC(=S)Nc1cccnc1)c1cc2ccccc2o1` the activity change, less the hit threshold was 10.1% (active).
For `O=C(NC(=S)Nc1ccccc1)c1ccc(Br)o1`, the activity change, less the hit threshold was 3.3% (active).
`O=C(NC(=S)Nc1ccccc1F)c1ccc(Br)o1` was tested, and the activity change, less the hit threshold was 59.7% (active).
With `CCN(c1ccccc1)S(=O)(=O)c1ccc(NC(=S)NC(=O)c2ccc(Br)o2)cc1` the activity change, less the hit threshold was 0.3% (active).
`O=C(NC(=S)NCc1ccccc1)c1ccc(Br)o1` was tested, and the activity change, less the hit threshold was 70.4% (active).
In the case of `COc1ccc(NC(=S)NC(=O)c2ccc(Br)o2)cc1`, the activity change, less the hit threshold is reported as 11.8% (active).
For `Cc1cccc(NC(=S)NC(=O)c2ccc(Br)o2)c1`, the activity change, less the hit threshold was 46.1% (active).
In the case of `S=C(N/N=C/c1ccccc1Cl)Nc1cccc(Cl)c1Cl`, the activity change, less the hit threshold is reported as 8.6% (active).
`C=CCNC(=S)Nc1sc2c(c1C(=O)OCC)CC(C)(CC)OC2` (stereo not drawn) was tested, and the activity change, less the hit threshold was 15.9% (active).
`C=CCNC(=S)Nc1sc2c(c1C(=O)OCC)CC(C(C)C)OC2` (stereo not drawn) was tested, and the activity change, less the hit threshold was 16.9% (active).

Source: PubChem BioAssay AID1942 (Johns Hopkins Ion Channel Center, 2009)
